# Source: PubChem BioAssay (NCI)
# This is part of a sample that, as a whole, favours compounds with a hit. Of some 83,000 tested, about 20% had one in any assay.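 Growth was measured after 48 h exposure to one concentration of compound in 96-well plates. Values under 10 count as active.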 Unmarked numbers belong to inactive results. Activity calls are given as the source filed them.
# Test system: A498 renal
# Assay: NCI-60 one-dose screen, 48 h (100 = growth as untreated, 0 = no growth, -100 = all killed)
# Settings: 10 µM unless noted
row,Compound,growth
1,COc1cc(/C=C2\CN(S(=O)(=O)c3ccccc3)C/C(=C\c3cc(CN4CCCCC4)c(O)c(OC)c3)C2=O)cc(CN2CCCCC2)c1O,95%
2,O=C(N/N=C/c1cc(Cl)ccc1O)c1ccccc1Nc1ccnc(C(F)(F)F)c1,65.7%
3,COc1cc(OC)c(C(=O)C(CN(C)C)CN(C)C)cc1OC,113%
4,CCOc1cccc(/C=N/NC(=O)c2cccc(Nc3ccnc(C(F)(F)F)c3)c2)c1O,61.5%
5,O=C1/C(=C/c2ccc(O)c(O)c2)COc2ccc(-c3ccccc3)cc21,30.7%
6,CCN1C(=O)N(CC)C2C1NC(=S)N2/N=C/c1ccc(OC)cc1 (stereo not drawn),29.9%
7,Cc1ccc2c(=O)cc(C(=O)Nc3sc4c(c3C(=O)NCc3cccnc3)CCCC4)oc2c1C,89.1%
8,CCOC(=O)CC1CSC(Nc2ccccc2)=N1 (stereo not drawn),83%
9,Nn1c(=O)c(=O)[nH]c2c(cnn2-c2ccccc2)c1=O,113%
10,Nc1[nH]n2cc(-c3ccc(F)cc3)nc2c1N=Nc1ccc(S(N)(=O)=O)cc1,40.1%
11,Cn1cc(-c2csc(-c3c[nH]c4ccc(F)cc34)n2)c2ccnc(Cl)c21,42.5%
12,Cc1nc2c(c(=O)[nH]1)C(c1ccccc1)c1ccc3ccccc3c1O2 (stereo not drawn),20.6%
13,C=C(C)[C@@H]1CC[C@]2(C(N)=O)CC[C@]3(C)[C@H](CC[C@@H]4[C@@]5(C)CC[C@H](OCCC#N)C(C)(C)[C@@H]5CC[C@]43C)[C@@H]12,116%
14,N#Cc1c(Nc2ccc(N3CCOCC3)cc2)nc(SCC(=O)c2ccc(Br)cc2)nc1-c1ccccc1,105%
15,O=C(NNC(=O)c1ccc(NC(=O)c2ccccn2)cc1)Nc1ccc2ccccc2c1,137%
16,CC(=O)OC[C@]12CC[C@@H]([C@@H](C)c3nnc(-c4ccncc4)o3)[C@@H]1[C@H]1CC[C@@H]3[C@@]4(C)CC[C@H](OC(C)=O)C(C)(C)[C@@H]4CC[C@@]3(C)[C@]1(C)CC2,97.4%
17,CCN(CC)Cc1cc(Nc2ccnc3cc(Cl)ccc23)ccc1O,95.7%
18,COc1ccc(/C=C/C(c2cc(OC)c(OC)c(OC)c2)n2cncn2)cc1 (stereo not drawn),36.4%
19,Cc1ccc(C)c2c(C)c(C(=O)Nc3cccc(-n4cccn4)c3)oc12,55.6% [50 µM]
20,COc1ccc(/C=C/C(c2cc(OC)c(OC)c(OC)c2)n2ccnc2)cc1O (stereo not drawn),67.5%

row,Compound,growth
1,O=S(=O)(NCCCNc1nccc(-c2c(-c3cccc(F)c3)nc3occn23)n1)c1ccc(F)cc1,45.7%
2,Cn1cc(-c2ccc(-c3cn(C)c4ccc(Cl)cc34)[nH]2)c2cc(Cl)ccc21,48.6%
3,S=C(c1ccc2c(c1)OCO2)N1CCN(c2cccc(Cl)c2)CC1,33.3%
4,O=C(O)c1ccc(-c2ccc(/C=N/Nc3nc(Nc4ccccc4)nc(N4CCCCC4)n3)o2)cc1,72.8%
5,COc1cccc(Nc2ncnc3cc(NC(=O)CCl)ccc23)c1,-5.63% (active)
6,COc1ccc(-c2n[nH]c(=O)c3nc(NC(=S)Nc4ccc(Oc5ccccc5)cc4)sc23)cc1,80.4%
7,COc1ccc(C(=O)N2c3ccccc3Sc3ccccc32)c(C(F)(F)F)c1,8.71% (active)
8,C#CCNC(=O)[C@]1(C)CCC[C@@]2(C)[C@H]1CC=C1C=C(C(C)C)CC[C@@H]12,102%
9,O=C(CCCCCNC(=O)c1cc(=O)c(O)co1)Nc1ccccc1,96%
10,CNC1=CC(=O)c2c(C(=O)OC)c(C)[n+]([O-])c(C)c2C1=O,103%
11,O=C1/C(=C\c2ccccn2)c2ccccc2N1c1c(Cl)cccc1Cl,21.3%
12,COc1cc(OC)cc(-c2ccc(-c3ccc(C(=N)N)o3)o2)c1,68.5%
13,C#CCOc1cccc(-c2ncnc3cc(NC(=O)C=C)ccc23)c1,44.5%
14,COc1ccc(-c2nn(-c3ccccc3)cc2/C=C/C(=O)NNC(=O)Nc2ccc(C)cc2)cc1,109%
15,C/C(Cc1ccc(Cl)cc1)=C(\c1ccc(OCCCN(C)C)cc1)c1ccc(OC(=O)Cc2ccccc2)cc1,113%
16,CCOC(=O)C(=CNc1cnc(Nc2ccc(N3CCOCC3)cc2)nc1Oc1ccc(OC)cc1)C(=O)OCC,42.1%
17,CC[N+]1(CC)CC[N+]2(CCCC(C)CC2)CC1 (stereo not drawn),95.8%
18,CCNc1nc(O)c(/C=C2\C=Nc3ncccc32)s1,-54.2% (active)
19,COc1cc(/C=N/Nc2ccc(Br)cc2)cc(OC)c1OC,60%

# Test system: CCRF-CEM leukemia
# Assay: as above
# Settings: 10 µM unless noted
row,Compound,growth
1,COc1cc(/C=C2\CN(S(=O)(=O)c3ccccc3)C/C(=C\c3cc(CN4CCCCC4)c(O)c(OC)c3)C2=O)cc(CN2CCCCC2)c1O,-2.62% (active)
2,O=C(N/N=C/c1cc(Cl)ccc1O)c1ccccc1Nc1ccnc(C(F)(F)F)c1,12.4%
3,COc1cc(OC)c(C(=O)C(CN(C)C)CN(C)C)cc1OC,-58.1% (active)
4,CCOc1cccc(/C=N/NC(=O)c2cccc(Nc3ccnc(C(F)(F)F)c3)c2)c1O,6.39% (active)
5,O=C1/C(=C/c2ccc(O)c(O)c2)COc2ccc(-c3ccccc3)cc21,16.2%
6,CCN1C(=O)N(CC)C2C1NC(=S)N2/N=C/c1ccc(OC)cc1 (stereo not drawn),52.8%
7,Cc1ccc2c(=O)cc(C(=O)Nc3sc4c(c3C(=O)NCc3cccnc3)CCCC4)oc2c1C,93%
8,CCOC(=O)CC1CSC(Nc2ccccc2)=N1 (stereo not drawn),98.3%
9,Nn1c(=O)c(=O)[nH]c2c(cnn2-c2ccccc2)c1=O,108%
10,Nc1[nH]n2cc(-c3ccc(F)cc3)nc2c1N=Nc1ccc(S(N)(=O)=O)cc1,66.6%
11,Cn1cc(-c2csc(-c3c[nH]c4ccc(F)cc34)n2)c2ccnc(Cl)c21,50.5%
12,Cc1nc2c(c(=O)[nH]1)C(c1ccccc1)c1ccc3ccccc3c1O2 (stereo not drawn),13%
13,C=C(C)[C@@H]1CC[C@]2(C(N)=O)CC[C@]3(C)[C@H](CC[C@@H]4[C@@]5(C)CC[C@H](OCCC#N)C(C)(C)[C@@H]5CC[C@]43C)[C@@H]12,78.9%
14,N#Cc1c(Nc2ccc(N3CCOCC3)cc2)nc(SCC(=O)c2ccc(Br)cc2)nc1-c1ccccc1,125%
15,O=C(NNC(=O)c1ccc(NC(=O)c2ccccn2)cc1)Nc1ccc2ccccc2c1,104%
16,CC(=O)OC[C@]12CC[C@@H]([C@@H](C)c3nnc(-c4ccncc4)o3)[C@@H]1[C@H]1CC[C@@H]3[C@@]4(C)CC[C@H](OC(C)=O)C(C)(C)[C@@H]4CC[C@@]3(C)[C@]1(C)CC2,68.4%
17,CCN(CC)Cc1cc(Nc2ccnc3cc(Cl)ccc23)ccc1O,88.8%
18,COc1ccc(/C=C/C(c2cc(OC)c(OC)c(OC)c2)n2cncn2)cc1 (stereo not drawn),35.1%
19,Cc1ccc(C)c2c(C)c(C(=O)Nc3cccc(-n4cccn4)c3)oc12,42.4% [50 µM]
20,COc1ccc(/C=C/C(c2cc(OC)c(OC)c(OC)c2)n2ccnc2)cc1O (stereo not drawn),37.1%

row,Compound,growth
1,O=S(=O)(NCCCNc1nccc(-c2c(-c3cccc(F)c3)nc3occn23)n1)c1ccc(F)cc1,31.9%
2,Cn1cc(-c2ccc(-c3cn(C)c4ccc(Cl)cc34)[nH]2)c2cc(Cl)ccc21,-12.9% (active)
3,S=C(c1ccc2c(c1)OCO2)N1CCN(c2cccc(Cl)c2)CC1,18.8%
4,O=C(O)c1ccc(-c2ccc(/C=N/Nc3nc(Nc4ccccc4)nc(N4CCCCC4)n3)o2)cc1,62.8%
5,COc1cccc(Nc2ncnc3cc(NC(=O)CCl)ccc23)c1,-26.9% (active)
6,COc1ccc(-c2n[nH]c(=O)c3nc(NC(=S)Nc4ccc(Oc5ccccc5)cc4)sc23)cc1,81.2%
7,COc1ccc(C(=O)N2c3ccccc3Sc3ccccc32)c(C(F)(F)F)c1,22.4%
8,C#CCNC(=O)[C@]1(C)CCC[C@@]2(C)[C@H]1CC=C1C=C(C(C)C)CC[C@@H]12,110%
9,O=C(CCCCCNC(=O)c1cc(=O)c(O)co1)Nc1ccccc1,95.1%
10,CNC1=CC(=O)c2c(C(=O)OC)c(C)[n+]([O-])c(C)c2C1=O,81.6%
11,O=C1/C(=C\c2ccccn2)c2ccccc2N1c1c(Cl)cccc1Cl,8.81% (active)
12,COc1cc(OC)cc(-c2ccc(-c3ccc(C(=N)N)o3)o2)c1,48.3%
13,C#CCOc1cccc(-c2ncnc3cc(NC(=O)C=C)ccc23)c1,8.7% (active)
14,COc1ccc(-c2nn(-c3ccccc3)cc2/C=C/C(=O)NNC(=O)Nc2ccc(C)cc2)cc1,47.4%
15,C/C(Cc1ccc(Cl)cc1)=C(\c1ccc(OCCCN(C)C)cc1)c1ccc(OC(=O)Cc2ccccc2)cc1,83.6%
16,CCOC(=O)C(=CNc1cnc(Nc2ccc(N3CCOCC3)cc2)nc1Oc1ccc(OC)cc1)C(=O)OCC,37.7%
17,CC[N+]1(CC)CC[N+]2(CCCC(C)CC2)CC1 (stereo not drawn),107%
18,CCNc1nc(O)c(/C=C2\C=Nc3ncccc32)s1,3.01% (active)
19,COc1cc(/C=N/Nc2ccc(Br)cc2)cc(OC)c1OC,31.1%
